CYP2C9 inh – inhibitors of human CYP2C9 | P11712 | CYP2C9 Supersomes, luciferin-H conversion, luminescence | inhibition, % at 5 µM | 96,000 tested, 20% active | AID 777;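 active = blocking of liver enzyme CYP2C9 beyond about 50% at 5 µM, limit read from the data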
CYP2C19 inhib – blocks human cytochrome P450 2C19. P33261. CYP2C19 Supersomes, luciferin-H EGE luminescence, 30 min. inhibition, % at 5 µM. 96,000 tested, 21% active. AID 778;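 active = CYP2C19 inhibition above a set limit at 5 µM in the primary screen, cut at about 50% in these data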;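 note: plate controls were negative control wells for no effect and 2.5 mM tranylcypromine positive control for full effect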
Target sequence (P33261 whole entry, looked up): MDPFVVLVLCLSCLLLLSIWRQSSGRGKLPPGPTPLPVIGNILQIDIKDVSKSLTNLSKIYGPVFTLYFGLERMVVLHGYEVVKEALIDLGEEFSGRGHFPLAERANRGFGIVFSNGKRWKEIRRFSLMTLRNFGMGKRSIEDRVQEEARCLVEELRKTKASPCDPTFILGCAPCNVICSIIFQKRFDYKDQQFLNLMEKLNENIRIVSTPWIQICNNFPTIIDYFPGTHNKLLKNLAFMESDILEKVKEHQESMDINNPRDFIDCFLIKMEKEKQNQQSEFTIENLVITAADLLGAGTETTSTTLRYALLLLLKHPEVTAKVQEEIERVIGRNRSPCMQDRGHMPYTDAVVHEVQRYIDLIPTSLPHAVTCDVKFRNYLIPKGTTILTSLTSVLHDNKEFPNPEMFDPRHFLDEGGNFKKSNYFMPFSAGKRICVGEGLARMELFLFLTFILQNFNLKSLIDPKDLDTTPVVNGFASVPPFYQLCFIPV
CYP2C19 activ – activators of human cytochrome P450 2C19; P33261; recombinant CYP2C19, luciferin-H EGE luminescence; hits give high values; 0 = fully inhibited enzyme, 1 = untreated enzyme; activation factor at 5 µM; 96,000 tested, under 10 active; AID 1025;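 active = activation factor of at least 2 at 5 µM in the primary screen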;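 note: 0 = wells with 2.5 mM tranylcypromine and 1 = vehicle-only wells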
CYP2C9 act – increases human cytochrome P450 2C9 activity; AID 1024; P11712; recombinant CYP2C9, luciferin-H conversion, luminescence; hits give high values; factor 1 = untreated enzyme, 0 = blocked; 96,000 tested, 1.4% active; activation factor at 5 µM;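 active = activation factor of 2 or more for CYP2C9 at a 5 µM dose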;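 note: 0 = sulfaphenazole-blocked wells and 1 = vehicle-only wells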
Active calls of the source: *. Shown are actives, neighbours in structure and some others; about 31% of the full set was active somewhere.

SMILES	CYP2C9 inh	CYP2C19 inhib	CYP2C19 activ	CYP2C9 act
O=C(O)CCCCCNC(=O)Nc1ccc2c(c1)OCCO2	14	7	0.9	0.9
CN(C)C(=O)CSc1nc2ccccc2c(=O)[nH]1	-12	-13	1.1	1.1
Cc1ccc(Nc2nc3nonc3[nH]c2=O)cc1C	58*	-9	1.1	0.4
COc1ccccc1C(=O)NCC(=O)Nc1ccccc1	9	51*	0.5	0.9
CCOc1ccccc1N(CC(=O)Nc1ccc2c(c1)OCCO2)S(C)(=O)=O	77*	45	0.5	0.2
CCOC(=O)CSc1nnc(CNC(=O)c2ccco2)n1C	-10	-18	1.2	1.1
Clc1ccc(-c2noc(CN3CCCC3)n2)cc1	4	55*	0.4	1
O=C(Cc1ccc(-c2ccccc2)cc1)N1CCOCC1	65*	74*	0.3	0.3
N#C/C(=C(/O)COC(=O)CCc1ccc(S(=O)(=O)N2CCOCC2)cc1)c1nc2ccccc2[nH]1	19	9	0.9	0.8
CCOC(=O)C1=C(O)/C(=C/c2cc(OC)c(OC)c(OC)c2)N=C1C	3	-2	1	1
CC(=O)c1cc(CC=C(C)C)c(O)c(CC=C(C)C)c1O	71*	84*	0.2	0.3
CC1CN(S(=O)(=O)Cc2ccccc2)CC(C)O1 (stereo unspecified)	-22	66*	0.3	1.2
O=C(Cn1c(=O)n(CCCCC(=O)NC2CCCC2)c(=O)c2ccccc21)NCCC1=CCCCC1	6	6	0.9	0.9
Cc1ccc(S(=O)(=O)N(c2nc(N(C)C)nc(N(C)C)n2)n2cnnc2)cc1	54*	-6	1.1	0.5
CCCOc1ccc(-c2nc(=S)[nH][nH]2)cc1	25	13	0.9	0.8
CSC1=NCCN1C(=O)c1ccc(Br)o1	2	9	0.9	1
CCCNC(=O)c1ccccc1NC(=O)CN(c1ccccc1OCC)S(C)(=O)=O	58*	17	0.8	0.4
Cc1ccc(-n2c(O)c(C=Nc3ccc4c(c3)OCO4)c3ccccc3c2=O)cc1C	-6	11	0.9	1.1
Cc1nc(OCC(=O)c2ccc(Cl)cc2)c(C#N)c2c1COC(C)(C)C2	18	52*	0.5	0.8
Cn1c(N2CCN(C(=O)NCc3ccccc3)CC2)nc2ccccc21	17	6	0.9	0.8
Cc1nc(-c2cccnc2)sc1C(=O)Nc1cccc(C(F)(F)F)c1	-89	48	0.5	1.9
COc1ccc(CCn2c(=S)[nH]c3cc(C(=O)NCc4ccco4)ccc3c2=O)cc1OC	60*	42	0.6	0.4
CCN(CC)C(=O)CN(c1ccc(Cl)cc1)S(=O)(=O)c1ccccc1	7	68*	0.3	0.9
COc1ccc(Cc2nnc(SCC(=O)NCc3ccco3)o2)cc1	42	42	0.6	0.6
Cc1c(C(c2ccc([N+](=O)[O-])cc2)c2c(C)n(C)n(-c3ccccc3)c2=O)c(=O)n(-c2ccccc2)n1C	-18	-4	1	1.2
SMILES	CYP2C9 inh	CYP2C19 inhib	CYP2C19 activ	CYP2C9 act
CCCCC(CC)CNC(=O)C1CCCN(S(=O)(=O)c2cnc[nH]2)C1 (stereo unspecified)	93*	100*	0	0.1
CCOC(=O)C1CCCN(c2ncnc3c2[nH]c2cccc(OC)c23)C1 (stereo unspecified)	47	63*	0.4	0.5
Cc1cc2c(n1-c1ccc(Br)cc1)CC(C)(C)CC2=O	3	67*	0.3	1
O=C(O)C1C2C=CC(C2)C1C(=O)Nc1ccc(C(=O)N2CCCCC2)cc1 (stereo unspecified)	5	15	0.9	0.9
Cc1ccc(CNC(=O)CSc2nc(N3CCCCC3)nc(N3CCCCC3)n2)cc1	11	71*	0.3	0.9
Cc1ccccc1C(=O)c1cccn1CC(=O)NCc1ccco1	5	10	0.9	0.9
Cc1ccc(NS(C)(=O)=O)c(C(=O)c2ccccc2)c1	29	70*	0.3	0.7
COC(=O)CN(c1cccc(F)c1)S(C)(=O)=O	8	0	1	0.9
C/C(=N\OC(=O)c1ccccc1)c1cc(-c2ccc(Cl)cc2)no1	-4	6	0.9	1
Cc1cc(=O)c(C(=O)O)cn1Nc1ccc(Cl)cc1	-5	12	0.9	1.1
COc1ccc(N2CCN(C(=O)c3ccc(CS(=O)(=O)c4ccc(OC)cc4)o3)CC2)cc1	78*	42	0.6	0.2
CCCC(C)C(=O)NCc1ccc2c(c1)OCO2 (stereo unspecified)	28	32	0.7	0.7
COc1cc2c(C#N)c(N3CCCCC3)nc(N)c2c(N)n1	24	19	0.8	0.8
COCC(C)n1c(C)cc(C(=O)COc2ccc(S(=O)(=O)N3CCOCC3)cc2Cl)c1C (stereo unspecified)	58*	51*	0.5	0.4
CCOC(=O)c1sc2ncnc(NCc3ccco3)c2c1C	38	41	0.6	0.6
CN(C1CCCCC1)S(=O)(=O)Cc1ccccc1	16	54*	0.5	0.8
CCOc1cccc(CNc2ccc(O)cc2)c1OCc1ccc(Cl)cc1Cl	-12	30	0.7	1.1
CCOC(=O)c1c(C)oc2ccc(O)c(CN(C)C)c12	3	2	1	1
Cc1ccc(S(=O)(=O)N2CCN(C(=O)c3cc(=O)[nH]c4ccccc34)CC2)c(C)c1	10	8	0.9	0.9
CC(=O)Nc1ccc(-c2nnc(SCC(=O)Nc3ccc4c(c3)oc3ccccc34)n2C)cc1	69*	47	0.5	0.3
CC1CCN(C(=S)NC(=O)c2ccccc2)CC1	23	40	0.6	0.8
CN(C)c1nc(N)nc(CSc2ncc(Cl)cc2Cl)n1	0	64*	0.4	1
CC(NC(=O)Nc1ccccc1)C(c1cccs1)N1CCN(C)CC1 (stereo unspecified)	-3	-3	1	1
CCOC(=O)C1=C(c2ccccc2)N(C)C(=O)NC1c1ccc(O)c(OC)c1 (stereo unspecified)	44	69*	0.3	0.6
Cc1[nH]c2ccccc2c1/C=C(\C#N)S(=O)(=O)c1ccccc1	67*	20	0.8	0.3
SMILES	CYP2C9 inh	CYP2C19 inhib	CYP2C19 activ	CYP2C9 act
O=C(NCc1cccnc1)c1ccc(CS(=O)(=O)Cc2ccc(Cl)cc2)o1	65*	100*	0	0.3
Nc1nc(-c2ccc(Br)s2)c(Br)s1	8	-8	1.1	0.9
Cc1cc(C)c(NS(=O)(=O)c2ccc(Cl)c(C(=O)O)c2)c(C)c1	61*	1	1	0.4
CCCc1nnc(NC(=O)CN2C(=O)C3C4C=CC(C4)C3C2=O)s1 (stereo unspecified)	5	-3	1	0.9
O=C(CSc1nnc(-c2cccs2)n1Cc1ccco1)Nc1ccc2c(c1)OCO2	63*	33	0.7	0.4
C=CCSc1nc(C)c2cc(C)cc(C)c2n1	16	37	0.6	0.8
COCCCn1c(SCC(=O)Nc2ccc3c(c2)OCCO3)nnc1-c1ccoc1C	26	18	0.8	0.7
CCC(Sc1nc2c(c(=O)n1CC)SC(C)C2)C(=O)OC (stereo unspecified)	56*	26	0.7	0.4

Source: PubChem (Sanford-Burnham Center for Chemical Genomics)
